Compound activity from PubChem BioAssay.
Compounds with a hit are over-represented: about 4% of the library has one in this group of screens.
TROY signal inh – blocks TROY-dependent signaling in reporter cells; Q293 LMP1-TROYcd NF-kB luciferase reporter, 4 h; inhibition, % at 10 µM; 360,000 compounds, 0.98% hits; AID 1347056;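 active = compounds whose plate-normalised and pattern-corrected inhibition of the luciferase reporter signal at the single screening dose is 50% or more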
TWEAK-Fn14 inh – TWEAK-Fn14 signaling inhibition; inhibition, % at 10 µM; TWEAK-stimulated Fn14 reporter cells, luciferase luminescence, 8 h; 360,000 compounds, 2% hits; in the data active = inhibition above about 50%
Peg3 prom inh – inhibitors of Peg3 promoter; HeLa PEG-Prom luciferase reporter, luminescence, overnight; 360,000 compounds, 1.7% hits; inhibition, % at 20 µM;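 active = inhibition of at least 50% at 20 µM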
HIF-2a inh – blocks HIF-2a reporter activity; 786-0 RCC cells HIF-2a reporter, luciferase luminescence, overnight; inhibition, % at 18.8 µM; 360,000 compounds, 0.72% hits;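 active = inhibition of the luminescence signal of 40% or more relative to plate controls, in a single-dose primary screen at 18.75 µM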
CF NFkB inh – blocks PAF-induced NF-kB reporter in cystic fibrosis cells | AID 588850 | KKLEB NF-kB-GFP reporter, GFP fluorescence overnight | 360,000 compounds, 0.86% hits | inhibition, % at 5 µM;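 active = at least 50% inhibition at 5 µM, scaled per plate between neutral and stimulator controls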;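 note: PAF is a Pseudomonas aeruginosa culture filtrate used as stimulus; plate controls were PAF-stimulated DMSO wells for no effect and unstimulated DMSO wells for full effect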
KKLEB cytotox – counter-screen for CF NF-kB inhibitors: cytotoxicity; KKLEB CF airway cells viability, ATPlite luminescence, overnight; active compounds read low; cells stimulated with P. aeruginosa culture filtrate; activity change (cytotoxicity), % at 5 µM; 360,000 compounds, 0.36% hits;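 active = corrected activity change at or below -50% at 5 µM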
* = called active by the depositor; . = no result given.

SMILES | TROY signal inh | TWEAK-Fn14 inh | Peg3 prom inh | HIF-2a inh | CF NFkB inh | KKLEB cytotox
Clc1ccc2nc(-c3ccc4c(c3)OCO4)cn2c1 | 0 | 73* | 29 | -26 | -21 | -44
c1ccc2[nH]c(CSc3nnc(-c4ccncc4)o3)nc2c1 | . | 58* | -2 | 8 | -6 | -2
CCCCCCn1cc(CN2CC(N3CCN(CCO)CC3)CS2(=O)=O)nn1 (stereo not given) | -1 | 108* | . | 6 | . | .
CNC(=O)c1[nH]cnc1C(=O)Nc1cccc(Cl)c1 | -5 | 6 | -151 | -94 | 10 | -9
O=C(NC(=S)Nc1cc(Cl)ccc1Cl)c1ccco1 | -54 | -34 | -86 | -180 | -32 | 12
COc1cc(S(=O)(=O)NCc2cccnc2)c(OC)cc1Br | 50* | 9 | 13 | 13 | 19 | -10
CCCCN(C)c1c(C)nc2ccc(C(=O)Nc3ccc(OC)c(OC)c3)cn12 | -5 | 0 | 13 | -14 | -12 | -7
Cn1c(=O)c2cc(NC(=O)CCc3ccc4c(c3)OCO4)ccc2n1Cc1ccc(F)cc1 | 30 | -2 | 15 | 7 | 26 | -6
CCNS(=O)(=O)c1ccc(CCC(=O)Nc2cc(Cl)ccc2Oc2ccccc2)cc1 | 27 | 44 | 63* | 24 | 15 | -14
CCOC(=O)N1CCN(c2ccncc2S(=O)(=O)N2CCCCC2)CC1 | 15 | -2 | 15 | 21 | 4 | -12
O=C(NC(CO)(CO)CO)c1coc(=O)c(Br)c1 | -40 | 13 | 3 | -13 | 20 | 3
O=[N+]([O-])c1cnc(Sc2ccncn2)c([N+](=O)[O-])c1 | 3 | -1 | 113* | 5 | -8 | -2
O=C(CCl)NC(=O)NC12CC3CC(CC(C3)C1)C2 | 8 | -19 | 63* | 20 | 1 | -11
NC(=O)c1ccc[n+](CC(=O)c2cccc([N+](=O)[O-])c2)c1 | -3 | 14 | 14 | 17 | -8 | 7
OCCN1CCN(CC/C=C2/c3ccccc3Sc3ccc(Cl)cc32)CC1 | -13 | -25 | 87* | -17 | 18 | -3
COc1cccc(CN2CC(C(=O)N(C)CC3CCOCC3)CCC2=O)c1 (stereo not given) | 7 | 22 | -1 | 2 | 21 | -6
COc1ccccc1NS(=O)(=O)c1cccc(NC(=O)Nc2cccc(Cl)c2)c1 | 51* | 81* | 48 | 13 | 18 | -8
CC(C)(C)c1ccc(-c2noc(CNC(=O)c3ccco3)n2)cc1 | -3 | 6 | -67 | -104 | -3 | -4
CN(Cc1cccs1)c1ncnc2sccc12 | 25 | 13 | -3 | -2 | 8 | 1
Cc1cc(C)nc(SCCC(=O)Nc2ccccc2C)n1 | -18 | 106* | 18 | -2 | 0 | -11
COc1ccc(Cc2n[nH]c(=S)n2-c2cc(C)ccc2C)cc1OC | 0 | -2 | 7 | -4 | -7 | 5
COc1ccc(CCNC(=O)c2cc3c(=O)n4ccccc4nc3n(CCN3CCOCC3)c2=N)cc1 | 48 | 63* | 11 | 3 | -8 | -9
Cc1c(C(=O)NCc2ccc(C(C)C)cc2)sc(=O)n1Cc1ccc(S(=O)(=O)N(C)C)cc1 | 25 | 64* | 11 | -4 | 14 | -11
COc1cc(/C=C2/SC(=S)N(CCC(=O)N3CCN(C)CC3)C2=O)cc(OC)c1OC | 14 | 7 | 53* | -12 | 9 | -3
O=C(/C=C/c1cccnc1)c1ccc(O)cc1 | 13 | 27 | 7 | -4 | 35 | -5
SMILES | TROY signal inh | TWEAK-Fn14 inh | Peg3 prom inh | HIF-2a inh | CF NFkB inh | KKLEB cytotox
O=C(O)CCC1C(=O)NC(=O)CC1c1ccccc1 (stereo not given) | 6 | -4 | -3 | 6 | 4 | -7
COc1ccc2nc(NC(=O)c3ccccc3C(=O)O)sc2c1 | -15 | 6 | -12 | 0 | -20 | 6
O=C(CCl)NC(Cc1ccccc1)c1ccccc1 (stereo not given) | -23 | 53* | 42 | 27 | 13 | -19
S=C(Nc1cccc(Cl)c1)N(CCCN1CCCC1)Cc1cccn1Cc1ccc(Cl)cc1 | 10 | -11 | 100* | 8 | 38 | -34
NC(=O)[C@@H]1CCCN1C(=O)c1ccc2nc(Cc3cccc(Cl)c3)oc2c1 | 20 | 21 | 17 | 6 | 8 | -8
Cc1cc(C)n(S(=O)(=O)c2ccc(F)cc2)n1 | -2 | 73* | 13 | 8 | -10 | -17
O=C(NC(=S)Nc1cc(C(F)(F)F)ccc1Cl)c1ccccc1 | -55 | -16 | -57 | -120 | -3 | -2
COc1ccc(CN2CCN(C(c3ccc(F)cc3)c3ccc(F)cc3)CC2)c(OC)c1OC | 29 | 24 | 77* | -18 | 22 | 0
O=C1N[C@@H](c2ccccc2)COC(=O)[C@@H](Cc2ccc(F)cc2)CC/C=C/C[C@@H]1CC(=O)N(CCO)Cc1ccccc1 | 18 | 60* | 27 | 8 | -16 | 10
Cc1ccccc1CNC(=O)c1csc([C@H]2C[C@H](O)[C@@H](CO)O2)n1 | -12 | 9 | 6 | 4 | -12 | -7
Cn1c(=N)n(CC(=O)c2ccc(Cl)c(Cl)c2)c2ccccc21 | 20 | 85* | 81* | -62 | -28 | -33
CCCNC(=O)C1CCC(CNS(=O)(=O)c2ccc3c(c2)N(C(C)=O)CCO3)CC1 (stereo not given) | 9 | -7 | 12 | 8 | 9 | -4
O=C(NCC1CCCN(Cc2ccc3nonc3c2)C1)c1cccc(C(F)(F)F)c1 (stereo not given) | 0 | 15 | 51* | 12 | -10 | -3
CC(C)c1ccc(-c2noc(C3CCCN(C(=O)c4ccc(F)cc4F)C3)n2)cc1 (stereo not given) | 27 | 52* | -29 | -79 | 2 | -9
O=C(O)c1ncc(-c2ccccc2)cn1 | -7 | 1 | 1 | -1 | 10 | -12
Cc1csc(NC(=O)CSc2nc3[nH]c(=O)cc(O)c3s2)n1 | 2 | 19 | 99* | 30 | 71* | -19
Cc1cccn2c(=O)c3cc(C(=O)NC4CCCCC4)c(=N)n(Cc4ccccc4)c3nc12 | 5 | -17 | 54* | 6 | 27 | -12
Nc1c(C(O)(C(F)(F)F)C(F)(F)F)cc(C(O)(C(F)(F)F)C(F)(F)F)c2ccccc12 | 52* | 44 | 34 | 41* | 2 | -8
COc1ccccc1NC(=O)N1CCCC1C(=O)NCc1ccccc1Cl (stereo not given) | 4 | 7 | 16 | 24 | -14 | -6
O=C(O)c1cccc(OS(=O)(=O)c2cc(Br)ccc2Br)c1 | -28 | -8 | -39 | -38 | 13 | 0
